Assay results taken from PubChem BioAssay (NCI).
This is part of a sample that, as a whole, favours compounds with a hit. Of some 79,000 tested, about 15% had one in any assay. Values without a mark were called inactive. Active and inactive are the calls of the source. No stated cut-off is given here; in the data, active means growth inhibition above about 70%; inactive means the rest.

Key:
[1] = NCI Yeast Anticancer Drug Screen. Data for the rad50 strain (AID 155);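 further: 0% = growth of vehicle-only cultures of the same strain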; details: S. cerevisiae rad50 strain growth inhibition; at 50.0 µM; active compounds read high
In short: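 Cells are treated with compound, grown, and their growth is then scored against vehicle-only cultures of the same repair-deficient yeast strain.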

[2] = NCI Yeast Anticancer Drug Screen. Data for the mec2-1 strain (AID 157); details: S. cerevisiae mec2-1 strain, at 50.0 µM, active compounds read high
In short: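 Using mec2-1 yeast: add compound, measure growth, express inhibition versus vehicle-treated cultures.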

[3] = NCI Yeast Anticancer Drug Screen. Data for the sgs1 mgt1 strain (AID 161);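 further: 0% = growth of cultures given vehicle only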; details: S. cerevisiae sgs1 mgt1 strain, at 50.0 µM, active compounds read high
In short: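 Percent growth inhibition was derived by comparing compound-exposed mutant yeast with vehicle-exposed cultures. The strain carries alterations in DNA damage repair.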

[4] = NCI Yeast Anticancer Drug Screen. Data for the cln2 rad14 strain (AID 165);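 further: 0% = growth equal to vehicle treated cultures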; details: S. cerevisiae cln2 rad14 strain, at 50.0 µM, active compounds read high
In short: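 Yeast strain cln2 rad14, bearing defects in cell cycle control and DNA repair, serves as the test system; values reflect growth inhibition compared with vehicle.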

[5] = NCI Yeast Anticancer Drug Screen. Data for the bub3 strain (AID 167); details: S. cerevisiae bub3 mutant strain, at 50.0 µM, active compounds read high
In short: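 Part of a panel of yeast mutants defective in DNA damage repair or cell cycle regulation. Each strain is grown with compound, and inhibition is calculated relative to solvent-treated cultures.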

[6] = NCI Yeast Anticancer Drug Screen. Data for the mlh1 rad18 strain (AID 175); details: S. cerevisiae mlh1 rad18 strain growth inhibition; at 50.0 µM; active compounds read high
In short: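 Steps: expose repair-defective yeast to compound; measure growth; express inhibition against vehicle-treated controls.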

SMILES: O=C1OC(c2ccccc2)=CC1Cc1ccccc1 (stereo not drawn)
- growth inhibition [1]: 34.9%
- growth inhibition [2]: -2.35%
- growth inhibition [3]: 1.85%
- growth inhibition [4]: 3.4%
- growth inhibition [5]: -3%
- growth inhibition [6]: -8%

SMILES: CC(=O)Oc1c(OC(C)C)c(C)c(O[Si](C(C)C)(C(C)C)C(C)C)c2[nH]c3ccccc3c12
- growth inhibition [1]: 33.9%
- growth inhibition [2]: -5.05%
- growth inhibition [3]: -23.2%
- growth inhibition [4]: -10.9%
- growth inhibition [5]: -12.4%
- growth inhibition [6]: -29.7%

SMILES: CC(C)(CO)N=Cc1ccc(Cl)c(Cl)c1
- growth inhibition [1]: 2.35%
- growth inhibition [2]: -13.2%
- growth inhibition [3]: -16.5%
- growth inhibition [4]: -3.1%
- growth inhibition [5]: -11.5%
- growth inhibition [6]: -24.6%

SMILES: CCC(=O)C(C)C(=O)N(CC(C)C)CC(C)C (stereo not drawn)
- growth inhibition [1]: -12.7%
- growth inhibition [2]: -6.85%
- growth inhibition [3]: -5.3%
- growth inhibition [4]: -11.8%
- growth inhibition [5]: -0.2%
- growth inhibition [6]: -19.8%

SMILES: CN(C)N=Nc1ccc(C(=O)N/N=C/c2ccc([N+](=O)[O-])cc2)cc1
- growth inhibition [1]: -0.95%
- growth inhibition [2]: 40.5%
- growth inhibition [3]: 4.75%
- growth inhibition [4]: -5.75%
- growth inhibition [5]: 23.9%
- growth inhibition [6]: 17.9%

SMILES: CCN(CC)c1ccc(Br)cc1
- growth inhibition [1]: 32.9%
- growth inhibition [2]: 4%
- growth inhibition [3]: 4.55%
- growth inhibition [4]: -2.5%
- growth inhibition [5]: 14.2%
- growth inhibition [6]: 33.9%

SMILES: CCCC1(C(=O)O)NC(=O)NC1=O (stereo not drawn)
- growth inhibition [1]: -4.7%
- growth inhibition [2]: -11.3%
- growth inhibition [3]: -14.7%
- growth inhibition [4]: -12.6%
- growth inhibition [5]: -1.1%
- growth inhibition [6]: -8.1%

SMILES: Cc1cccc(C)c1N1C(=O)C2c3[nH]c4ccccc4c3C3CCC(C(C)(C)C)CC3C2C1=O (stereo not drawn)
- growth inhibition [1]: 37.7%
- growth inhibition [2]: 11.4%
- growth inhibition [3]: 28.2%
- growth inhibition [4]: 1.8%
- growth inhibition [5]: 3.4%
- growth inhibition [6]: 18.1%

SMILES: Cc1ccc(NC(=O)c2cccc(C(=O)Nc3ccc(C)c(Cl)c3)c2)cc1Cl
- growth inhibition [1]: -28.1%
- growth inhibition [2]: -16.6%
- growth inhibition [3]: -11.2%
- growth inhibition [4]: -35%
- growth inhibition [5]: -5.55%
- growth inhibition [6]: 8.6%

SMILES: CC(=O)c1cc2c(cc1C)C(C)(C)CCC2
- growth inhibition [1]: 8.45%
- growth inhibition [2]: 14.2%
- growth inhibition [3]: 3.1%
- growth inhibition [4]: -47.7%
- growth inhibition [5]: -16.4%
- growth inhibition [6]: 13.1%

SMILES: Cc1ccoc1
- growth inhibition [1]: 12.5%
- growth inhibition [2]: -18.1%
- growth inhibition [3]: 6.45%
- growth inhibition [4]: 11.8%
- growth inhibition [5]: 26.8%
- growth inhibition [6]: 15.8%

SMILES: Clc1ccc(OCc2nnc3n2N=C(c2ccc(Br)cc2)CS3)cc1
- growth inhibition [1]: 5.5%
- growth inhibition [2]: 8.35%
- growth inhibition [3]: 8.8%
- growth inhibition [4]: 7.05%
- growth inhibition [5]: -5%
- growth inhibition [6]: 13.6%

SMILES: CSc1ccc(NC(=O)COc2ccccc2)cc1
- growth inhibition [1]: 9.75%
- growth inhibition [2]: 19.1%
- growth inhibition [3]: 6.05%
- growth inhibition [4]: -3.7%
- growth inhibition [5]: 39.3%
- growth inhibition [6]: 21.7%

SMILES: FC12CCC(F)(CC1)CC2
- growth inhibition [1]: -7.85%
- growth inhibition [2]: 20.1%
- growth inhibition [3]: -7.5%
- growth inhibition [4]: -13.9%
- growth inhibition [5]: 7.6%
- growth inhibition [6]: -2.55%

SMILES: COC(=O)/C=C\n1c(C)cc(=O)[nH]c1=O
- growth inhibition [1]: 2.9%
- growth inhibition [2]: 0.35%
- growth inhibition [3]: -5.5%
- growth inhibition [4]: -4.75%
- growth inhibition [5]: -2.8%
- growth inhibition [6]: -45.5%

SMILES: C/C=N/Nc1ccccc1
- growth inhibition [1]: 24.8%
- growth inhibition [2]: -1.4%
- growth inhibition [3]: 18.2%
- growth inhibition [4]: 32.9%
- growth inhibition [5]: 31.9%
- growth inhibition [6]: 30%

SMILES: Cc1cccc(NCc2ccccc2)c1
- growth inhibition [1]: 32.5%
- growth inhibition [2]: 5.95%
- growth inhibition [3]: 19.4%
- growth inhibition [4]: -22.1%
- growth inhibition [5]: 29.6%
- growth inhibition [6]: 24.9%

SMILES: CC1C(C)C1(c1ccccc1)C(C)(C)O (stereo not drawn)
- growth inhibition [1]: 8.55%
- growth inhibition [2]: 1.1%
- growth inhibition [3]: 1.3%
- growth inhibition [4]: 16.9%
- growth inhibition [5]: -24.1%
- growth inhibition [6]: -3.45%

SMILES: CCC(=O)Oc1ccccc1C(C)C
- growth inhibition [1]: 9.8%
- growth inhibition [2]: -14.6%
- growth inhibition [3]: 1.9%
- growth inhibition [4]: 8.55%
- growth inhibition [5]: -6.25%
- growth inhibition [6]: 12.2%

SMILES: COCC(=O)c1ccc(C#N)cc1
- growth inhibition [1]: 4.35%
- growth inhibition [2]: -20.2%
- growth inhibition [3]: -7.25%
- growth inhibition [4]: -39%
- growth inhibition [5]: 4.45%
- growth inhibition [6]: 2.2%

SMILES: CC(C)[C@@H]1C=C(c2ccccc2)c2ccccc2C1C(C#N)(C#N)C(C)C (stereo partly drawn)
- growth inhibition [1]: -30.2%
- growth inhibition [2]: -33.5%
- growth inhibition [3]: -10.3%
- growth inhibition [4]: -8.4%
- growth inhibition [5]: -12.9%
- growth inhibition [6]: -14.1%

SMILES: Oc1ccccc1-c1nc2ccccc2s1
- growth inhibition [1]: -0.25%
- growth inhibition [2]: -37%
- growth inhibition [3]: 7.85%
- growth inhibition [4]: -2.7%
- growth inhibition [5]: 10.3%
- growth inhibition [6]: -10.2%

SMILES: O=C(O)c1ccc(O)cn1
- growth inhibition [1]: -4.8%
- growth inhibition [2]: -7.05%
- growth inhibition [3]: 2.55%
- growth inhibition [4]: 6.7%
- growth inhibition [5]: 3.3%
- growth inhibition [6]: 2.55%

SMILES: NS(=O)(=O)c1ccc(NO)cc1
- growth inhibition [1]: -16.1%
- growth inhibition [2]: -7.45%
- growth inhibition [3]: 6.3%
- growth inhibition [4]: -15.2%
- growth inhibition [5]: 6.9%
- growth inhibition [6]: 9.85%

SMILES: CCCCCCCCCCCCCCCC[N+](C)(C)Cc1ccccc1
- growth inhibition [1]: 99.2% (active)
- growth inhibition [2]: 99% (active)
- growth inhibition [3]: 99.3% (active)
- growth inhibition [4]: 99% (active)
- growth inhibition [5]: 98.8% (active)
- growth inhibition [6]: 98.9% (active)

SMILES: Cc1c2cc3c(c1O)C(=O)CC(O3)c1ccc(O)c(c1)-c1cccc(c1O)C(=O)OCC1OC(O2)C(O)C(O)C1O (stereo not drawn)
- growth inhibition [1]: 51.2%
- growth inhibition [2]: 54.4%
- growth inhibition [3]: 32%
- growth inhibition [4]: 34.5%
- growth inhibition [5]: 39.6%
- growth inhibition [6]: 30.1%

SMILES: CSCCCNC(=O)NS(=O)(=O)c1ccc(C)cc1
- growth inhibition [1]: 6.55%
- growth inhibition [2]: -1.35%
- growth inhibition [3]: 8.95%
- growth inhibition [4]: 7.75%
- growth inhibition [5]: 6.6%
- growth inhibition [6]: 2.85%

SMILES: CCN(CC)C(=O)CNC(=O)c1c2nc3c(C(=O)NCC(=O)N(CC)CC)ccc(C)c3oc-2c(C)c(=O)c1N
- growth inhibition [1]: 16.9%
- growth inhibition [2]: 33.9%
- growth inhibition [3]: 8.95%
- growth inhibition [4]: 32.9%
- growth inhibition [5]: 10.9%
- growth inhibition [6]: 30.6%

SMILES: CC1=CC2(C)Cc3cc(C)cc(C)c3S(=O)(=O)C2C(C(=O)O)=C1 (stereo not drawn)
- growth inhibition [1]: -11%
- growth inhibition [2]: -30.4%
- growth inhibition [3]: -13.9%
- growth inhibition [4]: -13.5%
- growth inhibition [5]: -14.8%
- growth inhibition [6]: -15.2%

SMILES: COC(=O)CC(C)N(c1ccc(OC)cc1)S(=O)(=O)c1ccc(C)cc1 (stereo not drawn)
- growth inhibition [1]: 18.4%
- growth inhibition [2]: 4.05%
- growth inhibition [3]: 14.3%
- growth inhibition [4]: -46%
- growth inhibition [5]: 17.6%
- growth inhibition [6]: 10.3%

SMILES: c1ccc2c3c(ccc2c1)Oc1ccc2ccccc2c1C3CCC1c2c(ccc3ccccc23)Oc2ccc3ccccc3c21
- growth inhibition [1]: -8.75%
- growth inhibition [2]: -19.6%
- growth inhibition [3]: -4.9%
- growth inhibition [4]: 1.5%
- growth inhibition [5]: -17.2%
- growth inhibition [6]: 7.75%

SMILES: CN(C)/N=C\c1ccc([N+](C)(C)C)cc1
- growth inhibition [1]: -20.4%
- growth inhibition [2]: -25.1%
- growth inhibition [3]: 7.05%
- growth inhibition [4]: -19.9%
- growth inhibition [5]: 32.8%
- growth inhibition [6]: -44.7%

SMILES: Clc1ccc(C=NC23CC4CC(CC(C4)C2)C3)cc1Cl
- growth inhibition [1]: -19.1%
- growth inhibition [2]: -24.1%
- growth inhibition [3]: -16.2%
- growth inhibition [4]: 17.6%
- growth inhibition [5]: 7.55%
- growth inhibition [6]: 12%

SMILES: CC1CC[P+](c2ccccc2)(c2ccccc2)CC1
- growth inhibition [1]: 22.9%
- growth inhibition [2]: 17.4%
- growth inhibition [3]: 30.3%
- growth inhibition [4]: 4.5%
- growth inhibition [5]: 22.1%
- growth inhibition [6]: 32.5%

SMILES: CN(CCSSCCN(C)/N=C/c1ccccc1)/N=C/c1ccccc1
- growth inhibition [1]: -30.6%
- growth inhibition [2]: -10%
- growth inhibition [3]: -26.7%
- growth inhibition [4]: -27.6%
- growth inhibition [5]: -10.7%
- growth inhibition [6]: -17.1%

SMILES: COC(=O)c1cc(-c2ccncc2)[nH]c(=O)c1C#N
- growth inhibition [1]: -5.05%
- growth inhibition [2]: -32.1%
- growth inhibition [3]: -33.9%
- growth inhibition [4]: -18.1%
- growth inhibition [5]: -15.2%
- growth inhibition [6]: -19.9%

SMILES: O=C1OC(c2ccccc2)(c2ccc(Cl)cc2)CC1/C=C(\c1ccccc1)c1ccc(Cl)cc1 (stereo not drawn)
- growth inhibition [1]: -2%
- growth inhibition [2]: 6.65%
- growth inhibition [3]: 6.6%
- growth inhibition [4]: -10.4%
- growth inhibition [5]: -7.4%
- growth inhibition [6]: 3.65%

SMILES: O=NN(Cc1ccccc1)NC(=O)c1ccccc1
- growth inhibition [1]: 6.2%
- growth inhibition [2]: 28.1%
- growth inhibition [3]: 8.9%
- growth inhibition [4]: -8.4%
- growth inhibition [5]: 20.9%
- growth inhibition [6]: 11.2%
